Assay outcomes deposited in PubChem by ICCB-Longwood Screening Facility, Harvard Medical School.
MbtI inh = MbtI salicylate synthase inhibitors, primary screen, biochemical, fluorescence intensity. purified MbtI enzyme, fluorescence intensity read-out. inhibition, % (test concentration not listed). P9WFX0. hit rate 0.89% among 100,000; in the data active = inhibition mostly above about 56%, no sharp cut-off; inactive = mostly below about 77%
Mtb MenB inh = M. tuberculosis MenB inhibitors, primary screen, biochemical, absorbance; AID 540299, 2011; 1,4-dihydroxy-2-naphthoyl-CoA synthase (Mycobacterium tuberculosis (strain ATCC 25618 / …; inhibition, % (test concentration not listed); MenB enzyme assay, absorbance read-out; hit rate 0.43% among 100,000; in the data active = inhibition above about 21%, passing the limit was not always enough
Target sequence (P9WNP5 whole entry, looked up): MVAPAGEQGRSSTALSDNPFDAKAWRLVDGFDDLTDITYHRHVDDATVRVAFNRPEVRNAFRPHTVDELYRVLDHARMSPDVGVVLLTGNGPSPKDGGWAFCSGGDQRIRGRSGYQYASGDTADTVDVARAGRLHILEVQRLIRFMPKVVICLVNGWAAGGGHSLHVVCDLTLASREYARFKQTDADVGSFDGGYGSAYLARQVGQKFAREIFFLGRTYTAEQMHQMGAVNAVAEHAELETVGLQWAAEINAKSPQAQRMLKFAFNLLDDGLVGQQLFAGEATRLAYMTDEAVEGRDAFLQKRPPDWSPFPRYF
Polio RdRp inh = poliovirus RdRp elongation inhibitors, primary screen, biochemical, fluorescence polarization, total intensity | hit rate 0.66% among 150,000 | AID 588519, 2011 | % elongation, % (compound at 16.7 µg/mL) | Genome polyprotein (Poliovirus type 1 (strain Mahoney)), P03300 | poliovirus polymerase elongation; active compounds read low; in the data active = % elongation below about 90%
Starred values were filed as active, the others as inactive; x = no result shown. Hits are enriched below; roughly 1.5% of the tested compounds scored in any of these assays.

SMILES	MbtI inh	Mtb MenB inh	Polio RdRp inh
O=C1CN(C(=O)CSc2ncc(C(F)(F)F)cc2Cl)c2ccccc2N1	5	-8	99
CC[C@H](C)[C@H](NC(N)=O)C(=O)Nc1ccccc1	-6	-17	107
CCN(CC(=O)NC1CCS(=O)(=O)C1)C(=O)Cc1ccccc1F (stereo unspecified)	-10	-22	105
Nc1n[nH]c2cc(=O)[nH]c(O)c12	5	-44	5.0*
CCC(CC)NC(=O)c1ccc[nH]c1=S	93*	-21	102
Cc1cc(N)cc2[nH]c(-c3ccc(N)cc3)nc12	x	-7	66*
Cc1ccc(NC(=O)CSc2nc(=O)n(Cc3ccco3)c3c2CCC3)cc1F	x	x	76*
O=C(c1ccccc1C(F)(F)F)N1CCN(c2ccccc2F)CC1	0	3	102
O=c1[nH][nH]c(=S)n1C1Cc2ccccc2C1	67*	-1	100
CC1C(=O)NN=C1C(=O)N/N=C/c1ccc(OC(=O)c2ccco2)cc1 (stereo unspecified)	-4	-7	99
CC1CCN(CC(O)COc2ccccc2)CC1 (stereo unspecified)	5	-24	102
CCCCNc1c2c(c(C#N)c3nc4ccccc4n13)CCC2	-2	-41	101
Fc1ccc(NC(=S)N2CCCCC2)cc1	-2	-7	100
N=C(N)N1CCN(CC(O)COc2ccccc2)CC1 (stereo unspecified)	-8	1	105
Cc1cc(C(=O)NC2CCCCCC2)no1	-10	-3	106
CC(=O)N1c2ccc(S(=O)(=O)NCC3CCC(C(=O)NC(C)(C)C)CC3)cc2CC1C (stereo unspecified)	x	x	114
C=COC(=O)CSc1nc(C)cc(C)c1C#N	x	3	86*
S=c1nn[nH]n1CCc1ccc(Cl)cc1	25	1	102
CC1CCC2(CC1)NC(=O)N(NC(=S)NCc1ccc3c(c1)OCO3)C2=O (stereo unspecified)	67*	-29	103
O=c1[nH]ccn(-c2ccccc2)c1=O	1	-51	103
COc1ccc(N2CCN(C(=O)Nc3cn(CC(C)C)c(=O)c4ccccc34)CC2)cc1	x	x	108
O=C(/C=C/c1ccco1)OC(C(=O)Nc1ccc(F)cc1)c1ccccc1 (stereo unspecified)	14	-32	124
CC1=C(C(=O)OC(C)C)C2(O)C(=O)c3ccccc3C2(O)N1 (stereo unspecified)	16	-62	95
CC(C)c1cc(=O)[nH]c(SCc2nc(-c3ccccc3)no2)n1	-3	-25	101
O=C1CN(C(=O)Cc2c(Cl)cccc2Cl)CCN1	7	1	102
SMILES	MbtI inh	Mtb MenB inh	Polio RdRp inh
O=C(O)CCN1C(=O)Cc2ccccc2C1=O	6	-25	22*
CCC1CCCCN1c1ncnc2c1nnn2Cc1ccccc1Cl (stereo unspecified)	4	0	101
O=C1NC(=Nc2ccc(F)cc2)CS1	78*	-35	95
COc1ccc(NS(=O)(=O)c2ccc3oc(SCC(=O)Nc4ccc5c(c4)OCO5)nc3c2)cc1	-1	-20	97
O=C(O)C1CCCCC1C(=O)N1CCN(c2ccccn2)CC1 (stereo unspecified)	-269	-15	101
Oc1cccc(Cn2c(-c3cccc(O)c3)nc3ccccc32)c1	-10	x	x
NNC(=O)c1cc2ccccc2[nH]1	16	4	100
COC(=O)Cc1c(C(=O)OC)sc(N)c1C#N	4	2	101
OCC(O)C(O)C(O)C(O)c1nc2ccccc2[nH]1 (stereo unspecified)	-12	-16	62*
O=C1NC(=Nc2ccccc2)S/C1=C/C=C/c1ccco1	1	-164	106
O=C(Cc1cnn(-c2ccccc2)c1)c1ccc(O)c(O)c1O	82*	-7	100
Fc1ccccc1-c1nnc2ccc(C(F)(F)F)cn12	x	14	16*
CC(NC(=O)c1ccc(F)cc1)C(=O)O (stereo unspecified)	49	38*	102
CCC(C)NC(=O)CSc1cc(=O)n(C)c2ccc(Cl)cc12 (stereo unspecified)	4	-9	100
CCCCn1c(=S)[nH]c2sc3c(c2c1=O)CCCC3	2	-47	100
CCc1ccc(C(=O)NCc2ccc3c(c2)OCO3)cc1	-14	1	103
C=CCN(CC=C)Cn1[nH]c(-c2cccs2)nc1=S	96*	-3	99
COc1cn(-c2ccccc2)nc1C(=O)NCc1ccccc1CN1CCCC1	101	-24	97
S=c1[nH]c(-c2ccccc2)c(-c2ccccc2)[nH]1	101	-19	106
O=C(COC(=O)/C=C/c1ccccc1)Nc1c(F)cccc1F	0	x	104
C[C@H]([C@H](C)N1CC(=O)NC(=O)C1)N1CC(=O)NC(=O)C1	4	0	100
COc1ccc2c(c1)CCc1sc(/N=C/c3ccc(C)cc3)nc1-2	18	-17	101
Cn1nc(C2CC2)cc1C(=O)O	2	30*	102
